Assay results taken from PubChem BioAssay (NCATS).
A number with no mark means an inactive call. Records with an inconclusive call do not appear. Where a call stands in place of a potency, no number is given. The source made the active and inactive calls. Unless noted, calls follow the shape of the dose curve; as a rule, active = well fitted curve in the direction sought with a large enough effect; inconclusive = small, poorly fitted or top-dose-only effect, or another doubt; inactive = no such curve, though single readings can be large; an effect the other way counts as inactive or inconclusive.

Legend:
CRL-7250 = normal cell line; test: qHTS assay to identify novel small-molecules to repurpose for Merkel cell carcinoma treatment (AID 1296009); details: MCC and control cell lines, CellTiter-Glo viability, 72 h; series mostly up to 92 µM; also: nearly all actives have a fitted effect of over 60% in size
Summary of the method: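 CellTiter-Glo luminescence after 72 hr compound exposure at 37 degree celsius gave cell viability. Libraries NPC and MIPE were run as 8- and 11-point dose responses; RLUs normalized to DMSO (negative) and no-cell (cytotoxicity) controls.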

[1] = qHTS Assay for Identifying Gametocytocidal Compounds (AID 743244); also: potency is read from the fitted curve at half-maximal effect;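 as to max response: actives lower the fluorescent signal which means gametocytes are killed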; details: P. falciparum 3D7 stage III-V gametocytes, alamarBlue, 72 h; max response: stronger effect = lower value
Summary of the method: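 Viability read-out was resazurin reduction (alamarBlue, 24 h) measured at Ex 525/Em 598 nm. Beforehand, late-stage (III-V) 3D7 P. falciparum gametocytes at 20,000 cells/well were incubated with compound 72 h at 37C under 5% CO2.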

[2] = P-glycoprotein substrates identified in KB-8-5-11 adenocarcinoma cell line, qHTS therapeutic library screen (AID 1346987); also: nearly all actives have a fitted effect of over 65% in size; also: potency is read from the fitted curve at half-maximal effect
Summary of the method: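 Human cervical adenocarcinoma KB-8-5-11 cells, selected in colchicine to over-express P-gp and assayed without it, were exposed for 72 h to titrated compounds. An ATP-based luminescent viability signal gave AC50.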

KB-3-1 = test: Cytotoxic Profiling of Annotated Libraries Using Quantitative High-Throughput Screening (AID 1296008); details: Five cell lines viability, CellTiter-Glo ATP luminescence, 48-72 h; max response: stronger effect = lower value; also: nearly all actives have a fitted effect of over 60% in size; also: potency is read from the fitted curve at half-maximal effect
Summary of the method: (§1)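 Cells exposed to compounds for 48 or 72 hr at 37 degrees Celsius. Viability read as ATP-coupled luminescence with CellTiter-Glo after 10 min at room temperature.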

[3] = biological target: Luciferin 4-monooxygenase (Photinus pyralis) (UniProt P08659); test: Biochemical firefly luciferase enzyme assay for NPC (AID 624030);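 also: purified P. pyralis luciferase at 10 nM with luciferin and ATP substrate; nearly all actives have a fitted effect of over 70% in size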
Summary of the method: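 Purified P. pyralis luciferase at 10 nM in 50 mM Tris Acetate (final), luminescence read within 5 minutes of enzyme addition to compounds. Activity normalised to PTC124 versus DMSO; concentration-response curves classed by r2, magnitude and activity.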

[4] = Primary qHTS for Huh7 cytotoxicity: counterscreen for inhibitors of MERS-S pseudotyped particle cell entry (AID 1479147; calls by dose curve); details: outcome: dose series up to 57.1 µM unless noted
[5] = Primary qHTS for inhibitors of MERS-S pseudo-typed particle cell entry (AID 1479149; calls by dose curve; also: nearly all actives have a fitted effect of over 60% in size)
[6] = Primary qHTS for Vero E6 cytotoxicity: counterscreen for inhibitors of SARS-S pseudo-typed particle cell entry (AID 1479150; calls by dose curve); details: outcome: dose series up to 57.1 µM unless noted
[7] = Cytotoxicity counterscreen for inhibitors of SARS-CoV-2 cell entry (AID 1645845; calls by dose curve; also: nearly all actives have a fitted effect of over 50% in size)
Summary of the method: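 Counterscreen run in the same HEK293-ACE2 line as the pseudotyped-particle entry assay, without particles. Viability after 48 h at 37 C was read as ATP luminescence, scaled between cell-containing and cell-free wells.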

[8] = biological target: Glutathione peroxidase 1 (Homo sapiens) (UniProt P07203); test: Primary qHTS Assay for Inhibitors of Recombinant Selenoprotein Glutathione Peroxidase 1 (GPX1) (AID 1845191); also: nearly all actives have a fitted effect of over 65% in size
Summary of the method: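 GR-coupled readout: NADPH consumption tracked by fluorescence, ex 340/em 450 nm, at t=0 and after 15 min at RT. Final mix 10 nM GPX1, 1 mM GSH, 0.5 mM CHP, 0.5 mM NADPH, 100 nM GR, 0.01% BSA, following 30 min enzyme–compound preincubation.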

[9] = biological target: Phospholipid hydroperoxide glutathione peroxidase GPX4 (Homo sapiens) (UniProt P36969); test: Primary qHTS Assay for Inhibitors of Recombinant Selenoprotein Glutathione Peroxidase 4 (GPX4) (AID 1845192); also: nearly all actives have a fitted effect of over 65% in size
Summary of the method: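 Steps: GPX4 plus compound, 30 min RT; add GR/GSH/NADPH master mix; start with cumene hydroperoxide; read 340/450 nm fluorescence at 0 and 15 min. Finals were 200 nM GPX4, 1 mM GSH, 0.5 mM CHP, 0.5 mM NADPH, 100 nM GR.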

[10] = tested on: Zika virus NS2B-NS3 protease (unlinked complex); test: Primary screen GU Rhodamine qHTS for Zika virus inhibitors: Unlinked NS2B-NS3 protease assay (AID 1347159); also: nearly all actives have a fitted effect of over 60% in size
Summary of the method: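 In dose–response format, inhibition of unlinked protease (25 nM) was measured with 1.5 microM bis-peptide Rhodamine110 substrate. Aprotinin served as the intraplate control.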

[11] = tested on: Zika virus NS2B-NS3 protease (linked construct); test: Primary screen NINDS Rhodamine qHTS for Zika virus inhibitors (AID 1347160); also: nearly all actives have a fitted effect of over 55% in size
Summary of the method: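 Each compound, titrated, sat 15 min with 25 nM linked protease before 1.5 microM Rhodamine110 substrate went in. Fluorescence gain over the next 15 min, in pH 8.0 Tris with Tween 20, gave Hill-fitted curves.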

[12] = biological target: Calcium and integrin-binding protein 1 (Homo sapiens) (UniProt Q99828); test: Primary qHTS for Identification of Calcium Integrin Binding Protein 1 (CIB1) Competitor (AID 1508620);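 also: GST tagged CIB1 binding a fluorescein labelled alphaIIb integrin peptide tracer; top concentration of the series differs between compounds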
Summary of the method: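 Fluorescence polarization competition: GST-tagged CIB1 (1 uM final) preincubated with compound 15 min at room temperature, then FITC-labelled alphaIIb peptide (100 nM final) added. After 15 min at room temperature, polarization read at Ex 480/Em 540.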

[13] = biological target: Luciferin 4-monooxygenase (Photinus pyralis) (UniProt P08659); test: Primary firefly luciferase (FLuc) qHTS assay for identification of artifact compounds. (AID 1845220); details: outcome: dose series up to 54.1 µM unless noted; also: nearly all actives have a fitted effect of over 60% in size
Summary of the method: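 Titrated compounds were incubated 15 min at RT, protected from light, with luciferin and ATP at 10 uM; reaction started with 10 nM FLuc, luminescence imaged at 5 min, and concentration-response fitted by Hill equation.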

[14] = Primary fluorescence-based thiol-reactive (MSTI) qHTS assay for identification of artifact compounds. (AID 1845221);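 also: thiol-reactive compounds lower the probe fluorescence signal; nearly all actives have a fitted effect of over 65% in size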
Summary of the method: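 Thiol-reactive compounds detected by quenching of 4 uM MSTI fluorescence (525/598 nm) after 1 h room-temperature dark incubation in PBS pH 7.4, 2% DMSO. qHTS titration; percent inhibition Hill-fitted against Acetyl-MSTI/MSTI controls.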

[15] = tested on: Nanoluciferase (engineered Oplophorus gracilirostris luciferase); test: Primary Nanoluciferase (NLuc) qHTS assay for identification of artifact compounds. (AID 1845222);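 also: NLuc secreted into diluted conditioned medium of S16 cells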
Summary of the method: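 qHTS format, against NLuc in S16 cell-conditioned medium. Nano-Glo substrate 1:100 was added after 15 min at room temperature. Luminescence was taken after a further 5 min.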

[16] = Primary redox qHTS assay for identification of artifact compounds. (AID 1845223)
Summary of the method: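 Redox-cycling detection via DTT (250 uM final) oxidation coupled to Amplex Red (25 uM)/HRP (250 mU/mL) in HBSS. 15 min preincubation plus 30 min after DTT, room temperature. Ex/Em 525/598 nm; 4-parameter Hill fit against DMSO and 10 uM DA3003.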

NIH3T3 = test: Cytotoxic Profiling of Annotated Libraries Using Quantitative High-Throughput Screening (AID 1296008); details: Five cell lines viability, CellTiter-Glo ATP luminescence, 48-72 h; max response: stronger effect = lower value; also: nearly all actives have a fitted effect of over 60% in size; also: potency is read from the fitted curve at half-maximal effect
Summary of the method: as §1

C33A = test: Primary qHTS to identify gynecologic anti-cancer compounds using libraries of approved drugs and bioactive compounds (AID 1345084); details: Gynecologic cancer cell panel viability, ATPlite luminescence, 48 h; series mostly up to 57.5 µM; also: nearly all actives have a fitted effect of over 55% in size
Summary of the method: (§2)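 Five-point cytotoxicity, 48 h drug exposure at 37 C, 5% CO2, on cells seeded 16 h beforehand. ATP content read by ATPlite luminescence.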

CAOV3 = test: as above; details: Gynecologic cancer cell panel viability, ATPlite luminescence, 48 h; series mostly up to 57.5 µM
Summary of the method: as §2

CASKI = test: as above; details: Gynecologic cancer cell panel viability, ATPlite luminescence, 48 h; series mostly up to 57.5 µM
Summary of the method: as §2

HeLa = test: as above; details: Gynecologic cancer cell panel viability, ATPlite luminescence, 48 h; series mostly up to 57.5 µM
Summary of the method: as §2

JEG-3 = test: as above; details: Gynecologic cancer cell panel viability, ATPlite luminescence, 48 h; series mostly up to 57.5 µM
Summary of the method: as §2

OV90 = test: as above; details: Gynecologic cancer cell panel viability, ATPlite luminescence, 48 h; series mostly up to 57.5 µM
Summary of the method: as §2

SKOV3 = test: as above; details: Gynecologic cancer cell panel viability, ATPlite luminescence, 48 h; series mostly up to 57.5 µM
Summary of the method: as §2

Tov-21-G = test: as above; details: Gynecologic cancer cell panel viability, ATPlite luminescence, 48 h; series mostly up to 57.5 µM
Summary of the method: as §2

astro = test: Drug repurposing screens with cells derived from glioblastoma tumor samples (AID 1345199); details: viability, ATP luminescence, 48 h; series mostly up to 45.9 µM; also: nearly all actives have a fitted effect of over 40% in size
Summary of the method: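 Primary testing used CD133+ neurospheres from four GBM patients, seven concentrations, 48 h exposure and ATP-based viability; confirmation added three slower-growing patient lines.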

[17] = Primary qHTS for inhibitors of SARS-S pseudo-typed particle cell entry (AID 1479145; calls by dose curve; also: nearly all actives have a fitted effect of over 45% in size)

Sequence of Glutathione peroxidase 1 (Homo sapiens) (P07203 whole entry, looked up): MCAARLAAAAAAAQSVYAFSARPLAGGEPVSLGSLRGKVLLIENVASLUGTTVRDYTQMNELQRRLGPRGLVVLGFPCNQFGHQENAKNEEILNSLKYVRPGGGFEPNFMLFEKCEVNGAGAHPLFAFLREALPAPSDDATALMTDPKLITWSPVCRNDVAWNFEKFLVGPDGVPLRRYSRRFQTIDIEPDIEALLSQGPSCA
Sequence of Phospholipid hydroperoxide glutathione peroxidase GPX4 (Homo sapiens) (P36969 whole entry, looked up): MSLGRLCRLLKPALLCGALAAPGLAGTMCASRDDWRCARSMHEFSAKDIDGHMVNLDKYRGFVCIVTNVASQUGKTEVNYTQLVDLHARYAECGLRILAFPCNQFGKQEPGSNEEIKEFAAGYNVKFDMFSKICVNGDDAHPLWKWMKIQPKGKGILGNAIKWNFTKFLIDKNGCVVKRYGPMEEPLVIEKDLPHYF
Sequence of Calcium and integrin-binding protein 1 (Homo sapiens) (Q99828 whole entry, looked up): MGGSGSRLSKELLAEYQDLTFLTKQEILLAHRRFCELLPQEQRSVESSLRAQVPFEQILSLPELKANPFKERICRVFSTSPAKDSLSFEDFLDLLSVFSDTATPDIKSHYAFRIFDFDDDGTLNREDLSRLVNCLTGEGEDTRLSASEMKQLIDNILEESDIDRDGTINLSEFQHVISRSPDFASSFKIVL
Sequence of Luciferin 4-monooxygenase (Photinus pyralis) (P08659 whole entry, looked up): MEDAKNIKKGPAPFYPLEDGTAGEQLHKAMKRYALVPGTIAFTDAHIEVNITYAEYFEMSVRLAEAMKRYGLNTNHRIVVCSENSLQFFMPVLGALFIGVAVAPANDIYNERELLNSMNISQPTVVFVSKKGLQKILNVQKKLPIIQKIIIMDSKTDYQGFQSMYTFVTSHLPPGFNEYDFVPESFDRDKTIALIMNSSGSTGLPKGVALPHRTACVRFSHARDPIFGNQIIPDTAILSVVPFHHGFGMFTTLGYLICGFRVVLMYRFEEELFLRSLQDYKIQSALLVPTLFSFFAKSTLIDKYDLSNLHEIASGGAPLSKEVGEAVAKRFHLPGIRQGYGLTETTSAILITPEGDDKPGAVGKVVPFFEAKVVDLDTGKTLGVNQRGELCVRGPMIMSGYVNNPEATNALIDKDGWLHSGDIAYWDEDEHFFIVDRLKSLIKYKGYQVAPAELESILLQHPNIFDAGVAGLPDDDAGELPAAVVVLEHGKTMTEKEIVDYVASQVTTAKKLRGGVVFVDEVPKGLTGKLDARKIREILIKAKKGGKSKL

OCC(O)C(c1c[nH]c2ccccc12)c1c[nH]c2ccccc12 (configuration not stated)
Potency (CRL-7250): inactive

CC1CC=C2C1CC1(O)C(=O)CC2(C)C1(C)CO (configuration not stated)
Potency (CRL-7250): inactive

NCCOCCOCCNC(=O)Cc1ccc(Nc2nc(NCc3ccc(F)cc3)nc(NCC3CCCCC3)n2)cc1
Potency (CRL-7250): inactive

CC(CC12CCCN1C(=O)C1CCCN1C2=O)OC(N)=O (configuration not stated)
Potency (CRL-7250): inactive

O.O.O.O=C([O-])C(O)C(O)C(=O)[O-].O=C([O-])C(O)C(O)C(=O)[O-].[K+].[K+].[Sb].[Sb] (configuration not stated)
Potency [1]: 708 nM (active) | Potency [2]: 8200 nM (active) | max response (KB-3-1): -33.9%

O=C(NC1CCN(CC(F)(F)F)CC1)c1ccc(-c2cccc(F)c2)nc1
Potency (CRL-7250): inactive

Cc1nnc2n1-c1sc(Br)cc1C(c1ccccc1Cl)=NC2
Potency [3]: inactive | max response [1]: 6.14% | outcome [4]: inactive | Potency [5]: inactive | outcome [6]: inactive | Potency [7]: inactive | Potency [8]: inactive | Potency [9]: inactive | max response (KB-3-1): -25.2%

COC(=O)/C=C/C=C/C(=O)OC1C=C2COC(=O)C2(O)C2(C)CCCC(C)(C)C12 (configuration not stated)
Potency (CRL-7250): inactive

CC(C)C1=CC2=CCC3[C@](C)(CCC[C@@]3(C)C(=O)O)C2CC1=O (some centres not stated)
Potency (CRL-7250): inactive

CC1CCC2(NC1)OC1C(=O)C3C4CCC5CC(O[C@@H]6O[C@H](CO)[C@@H](O)[C@H](O)[C@H]6O[C@@H]6O[C@@H](C)[C@H](O)[C@@H](O)[C@H]6O)CCC5(C)C4CCC3(C)C1C2C (some centres not stated)
Potency (CRL-7250): inactive

CC1=CC(=O)[C@@H](O)[C@]2(C)C3[C@@H](O)[C@@H]4OC(=O)[C@@H]([C@H]4C)[C@]3(C)C(=O)[C@H](O)[C@@H]12 (some centres not stated)
Potency [10]: inactive | Potency [11]: inactive | Potency [12]: inactive | Potency [8]: inactive | Potency [9]: inactive | outcome [13]: inactive | Potency [14]: inactive | Potency [15]: inactive | Potency [16]: inactive | Potency (NIH3T3): 2550 nM (active) | Potency (C33A): inactive | Potency (CAOV3): inactive | Potency (CASKI): inactive | Potency (HeLa): inactive | Potency (JEG-3): inactive | Potency (OV90): inactive | Potency (SKOV3): inactive | Potency (Tov-21-G): inactive

COc1ncc2cc(C(=O)Nc3cc(C(=O)NCc4cccc(Cl)c4)ccc3Cl)c(=O)[nH]c2n1
Potency (CRL-7250): inactive

COc1ccc2c(c1)O[C@H](O[C@@H]1O[C@H](CO)[C@@H](O)[C@H](O)[C@H]1O)C(=O)N2
Potency (CRL-7250): inactive

Cc1cc(O)cc(O[C@@H]2O[C@H](CO)[C@@H](O)[C@H](O)[C@H]2O)c1
Potency (CRL-7250): inactive

CCC(=O)O[C@](Cc1ccccc1)(c1ccccc1)[C@H](C)CN(C)C
max response [1]: 0.382% | max response (KB-3-1): 0.566% | Potency (astro): inactive

COc1cc(O)c2c(c1)C1(OC2=O)C(C)=CC(=O)C1O (configuration not stated)
Potency (CRL-7250): inactive

CC(C)C[C@H]1C(=O)N2CCC[C@H]2[C@]2(O)O[C@](NC(=O)[C@@H]3C[C@@H]4c5cccc6[nH]cc(c56)C[C@H]4N(C)C3)(C(C)C)C(=O)N12
Potency [17]: inactive | outcome [4]: inactive | Potency [5]: inactive | outcome [6]: inactive | Potency [7]: inactive | Potency [8]: inactive | max response (KB-3-1): -14.2%

CCc1cc(OC)c(C[C@@H](C)N)cc1OC
max response [1]: 0.694% | Potency [2]: inactive | max response (KB-3-1): -13.5% | Potency (astro): inactive

COC(=O)C1=COC(OC2OC(CO)C(O)C(O)C2O)C2C(COC(=O)/C=C/c3ccc(O)c(O)c3)C(O)C(O)C12 (configuration not stated)
Potency (CRL-7250): inactive
